Assay outcomes deposited in PubChem BioAssay by National Center for Advancing Translational Sciences (NCATS).
JMJD2A Tudor inh = qHTS Assay for Inhibitors of JMJD2A-Tudor Domain | Potency, µM (titrated, usually from 114 µM), for the others: at the highest dose activity change, negative = inhibition, hits mostly inhibitors | AlphaScreen JMJD2A-Tudor / H3K4me3 peptide binding | 390,000 compounds, 4.4% hits | Lysine-specific demethylase 4A (Homo sapiens), O75164; also: % is scaled to controls: 0 for no effect and ±100 for the full control effect; nearly all actives have a fitted effect of over 50% in size
BAZ2B inh = qHTS Assay for Inhibitors of BAZ2B | AlphaScreen BAZ2B-H3K14Ac peptide displacement | 360,000 compounds, 4.4% hits | Potency, µM (top dose mostly 114 µM), without a hit: at the highest dose activity change, negative = inhibition, most hits filed as inhibitors; also: % is scaled to controls: 0 for no effect and ±100 for the full control effect; nearly all actives have a fitted effect of over 60% in size
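AlphaScreen displacement of biotin-H3(5-23)K14Ac peptide (50 nM final) from BAZ2B (50 nM final) in PBS pH 7.4, 0.01% Tween-20; complex preformed 30 min RT, then compounds (top 110 uM) 30 min RT, beads 20 min dark.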
G9a inh = qHTS Assay for Inhibitors of Histone Lysine Methyltransferase G9a. Potency, µM (top dose mostly 102 µM), without a hit: at the top dose activity, negative = inhibition, hits mostly inhibitors. G9a H3K9 monomethylation, AlphaScreen, 2 h. 350,000 compounds, 8.8% hits. AID 504332, 2011. Histone-lysine N-methyltransferase EHMT2 (Homo sapiens), Q96KQ7; also: % is scaled to controls: 0 for no effect and ±100 for the full control effect; nearly all actives have a fitted effect of over 75% in size
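Methyltransferase reactions run at room temperature for 2 h (20 nM enzyme, 500 nM biotin-H3K9 peptide, 20 uM SAM) after a 15 min compound preincubation; product detected by AlphaScreen beads and anti-H3K9me1 antibody.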
GLS inh = qHTS for Inhibitors of Glutaminase (GLS); GLS enzymatic activity, qHTS titration; Potency, µM (titrated, usually from 45.5 µM), inactives show at the highest dose activity change, negative = inhibition, hits mostly inhibitors; 410,000 compounds, 0.21% hits; Glutaminase kidney isoform, mitochondrial (Homo sapiens), O94925; also: % is scaled to controls: 0 for no effect and ±100 for the full control effect
Target sequence (O94925 whole entry, looked up, canonical isoform): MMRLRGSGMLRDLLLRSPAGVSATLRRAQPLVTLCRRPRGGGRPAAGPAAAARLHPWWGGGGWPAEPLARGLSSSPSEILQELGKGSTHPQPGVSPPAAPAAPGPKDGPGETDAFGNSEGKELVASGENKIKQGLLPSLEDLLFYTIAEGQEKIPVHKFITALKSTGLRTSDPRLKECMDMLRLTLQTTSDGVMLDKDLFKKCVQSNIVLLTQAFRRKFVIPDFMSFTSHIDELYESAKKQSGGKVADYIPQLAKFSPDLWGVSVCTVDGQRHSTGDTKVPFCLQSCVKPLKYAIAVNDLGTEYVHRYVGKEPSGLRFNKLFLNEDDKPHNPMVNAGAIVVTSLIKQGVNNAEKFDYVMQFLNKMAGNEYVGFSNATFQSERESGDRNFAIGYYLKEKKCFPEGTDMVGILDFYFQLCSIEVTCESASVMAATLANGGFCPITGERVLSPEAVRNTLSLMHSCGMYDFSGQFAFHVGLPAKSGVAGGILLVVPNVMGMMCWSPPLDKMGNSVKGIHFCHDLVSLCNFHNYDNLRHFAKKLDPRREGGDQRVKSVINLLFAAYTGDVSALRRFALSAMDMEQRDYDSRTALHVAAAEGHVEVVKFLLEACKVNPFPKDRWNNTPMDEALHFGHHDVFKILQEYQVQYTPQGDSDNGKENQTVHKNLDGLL
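Assay buffer: 45 mM KH2PO4 pH 8.2, 0.02% Tween-20. hKGA acts on L-glutamine (1 mM solution added); product glutamate is reported by an oxidase/peroxidase Amplex Red coupling, with fluorescence taken at baseline and 30 min.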
HP1b chromo inh = HTS for Inhibitors of HP1-beta Chromodomain Interactions with Methylated Histone Tails; Potency, µM (doses to about 114 µM), for inactives: at the highest dose activity change, negative = inhibition, most hits filed as inhibitors; AlphaScreen HP1-beta / biotin-H3K9me3 peptide binding; Chromobox protein homolog 1 (Homo sapiens), P83916; 390,000 compounds, 0.56% hits; also: nearly all actives have a fitted effect of over 70% in size
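Compound inhibition of the preformed complex between 50 nM HP1-beta and 50 nM biotinylated H3K9me3 peptide was read by AlphaScreen. Buffer was PBS pH 7.4 with 0.01% Tween-20. Incubations ran 30 min at room temperature, with 10 ug/mL donor/acceptor beads.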
* marks the source's active call; other numbers are inactive results; [ ] = remark or other dose. Hits are enriched below; roughly 10% of the tested compounds scored in any of these assays. Calls follow the shape of the dose curve; as a rule, active = well fitted curve in the direction sought with a large enough effect; inconclusive = small, poorly fitted or top-dose-only effect, or another doubt; inactive = no such curve, though single readings can be large; an effect the other way counts as inactive or inconclusive. Potency is read from the fitted curve at half-maximal effect.

What do the screens show for `CCOC(=O)c1sc(NS(=O)(=O)c2ccc(C)cc2)nc1C`?
JMJD2A Tudor inh: -7%; BAZ2B inh: inconclusive; G9a inh: 50µM*; GLS inh: 20%; HP1b chromo inh: 39%

How did O=S(=O)(Nc1ncccn1)c1ccc(NC(=S)N2CCN(Cc3ccc(F)cc3Cl)CC2)cc1 do in these assays?
JMJD2A Tudor inh: -19%; BAZ2B inh: -18%; G9a inh: -2%; GLS inh: 13%; HP1b chromo inh: 28%

Results for C=CCn1c2ccccc2c2n[nH]c(=S)nc21 ?
JMJD2A Tudor inh: -32%; BAZ2B inh: -35%; G9a inh: 10µM*; GLS inh: -1%; HP1b chromo inh: 9%

Results for CN(C(=S)NC(=O)C1CC1)c1ccc(O)cc1 ?
JMJD2A Tudor inh: 89µM*; BAZ2B inh: -2%; G9a inh: inconclusive; GLS inh: 26%; HP1b chromo inh: -39%

How did COc1ccc(CN=CC2=C(O)CNC2=O)cc1 do in these assays?
JMJD2A Tudor inh: 5%; BAZ2B inh: -24%; G9a inh: 13%[12.7 µM]; GLS inh: -4%; HP1b chromo inh: 62%

Results for N#C/C(=C\c1ccc([N+](=O)[O-])o1)C(=O)Nc1ccc(F)cc1 ?
JMJD2A Tudor inh: inconclusive; BAZ2B inh: 45µM*; GLS inh: 5%; HP1b chromo inh: -3%

Results for CC(=O)c1sc(NCCOc2ccc(C)cc2)nc1C ?
JMJD2A Tudor inh: -9%; BAZ2B inh: 2%; G9a inh: 50µM*; GLS inh: 5%; HP1b chromo inh: 63%

What do the screens show for `N#CCCN(Cc1ccccc1)C(=O)c1nccnc1C(=O)O`?
JMJD2A Tudor inh: inconclusive; BAZ2B inh: inconclusive; G9a inh: 35µM*; GLS inh: -2%; HP1b chromo inh: 50%

What do the screens show for `Cc1oc2ccc(Br)cc2c(=O)c1-c1nn[nH]n1`?
JMJD2A Tudor inh: inconclusive; BAZ2B inh: 56µM*; G9a inh: inconclusive; GLS inh: 12%; HP1b chromo inh: 6%

How did Brc1ccc(-c2cn3c(n2)SCC3)cc1 do in these assays?
JMJD2A Tudor inh: -15%; BAZ2B inh: inconclusive; GLS inh: 1%; HP1b chromo inh: -1%

How did Cc1ccc(/C=N/n2cnnc2)s1 do in these assays?
JMJD2A Tudor inh: 17%; BAZ2B inh: 3%; G9a inh: 22%; HP1b chromo inh: 17%

What do the screens show for `CNC(=O)COc1ccc(S(=O)(=O)Nc2ccc(OC)cc2)cc1`?
JMJD2A Tudor inh: -8%; BAZ2B inh: -11%; GLS inh: 21%; HP1b chromo inh: -2%

How did O=C(CN1CCCc2ccccc21)NC(=O)NCc1ccccc1 do in these assays?
JMJD2A Tudor inh: -13%; BAZ2B inh: 2%; G9a inh: -5%[12.7 µM]; GLS inh: 2%; HP1b chromo inh: 21%

How did O=C(N/N=C/c1c[nH]c2ccccc12)c1ccc(O)c(O)c1 do in these assays?
JMJD2A Tudor inh: -24%; BAZ2B inh: -18%; G9a inh: -21%; GLS inh: 11µM*; HP1b chromo inh: 11%

Results for O=C1CN(C(=O)c2ccc(Cl)nc2)c2ccccc2N1 ?
JMJD2A Tudor inh: -11%; BAZ2B inh: -21%; G9a inh: 6%; GLS inh: -4%; HP1b chromo inh: 8%

How did CCOC(=O)c1c(C2COc3ccccc3O2)csc1N (stereo not given) do in these assays?
JMJD2A Tudor inh: inconclusive; BAZ2B inh: inconclusive; G9a inh: 50µM*; GLS inh: 8%; HP1b chromo inh: -16%

Results for COc1ccc(OCc2ccc(C(=O)NN)cc2)cc1 ?
JMJD2A Tudor inh: inconclusive; BAZ2B inh: 2%; G9a inh: 45µM*; GLS inh: 13%; HP1b chromo inh: 25%

How did Cc1onc(-c2c(F)cccc2Cl)c1C(=O)ONC(=O)c1ccco1 do in these assays?
JMJD2A Tudor inh: 40µM*; BAZ2B inh: -7%; G9a inh: 50µM*; GLS inh: -8%; HP1b chromo inh: 29%

Results for CN(CC(=O)Nc1ccccc1Cl)C(=O)c1ccc(N2CCCCCC2)c([N+](=O)[O-])c1 ?
JMJD2A Tudor inh: inconclusive; BAZ2B inh: inconclusive; G9a inh: inconclusive; GLS inh: -5%; HP1b chromo inh: 10%

How did O=S(=O)(c1ccc(F)cc1)N1CCN(CC(O)COc2ccccc2F)CC1 (stereo not given) do in these assays?
JMJD2A Tudor inh: 7.9µM*; BAZ2B inh: 20µM*; G9a inh: 8.9µM*; GLS inh: -14%; HP1b chromo inh: 25µM*

Results for CCOC(=O)[C@]12CCC=C1N(CCC1=CCCCC1)C(=O)[C@H](CC(=O)NCc1cccs1)C2 ?
GLS inh: -4%

What do the screens show for `COC(=O)c1cc(C(=O)NCC2CCCCC2)cc([N+](=O)[O-])c1`?
JMJD2A Tudor inh: -25%; BAZ2B inh: -4%; G9a inh: -3%; GLS inh: 1%; HP1b chromo inh: 16%

Results for C[C@H](NCCC(c1ccccc1)c1ccccc1)c1ccccc1 ?
G9a inh: 0%[21.5 µM]

How did COc1ccc(N/N=C(\C#N)C(=N)SCc2ccccc2)cc1 do in these assays?
JMJD2A Tudor inh: -30%; BAZ2B inh: inconclusive; G9a inh: 28µM*; GLS inh: 6%; HP1b chromo inh: 27%

What do the screens show for `COc1ccc(OC)c(NC(=O)c2c(NCc3ccc(C)o3)sc3c2CCC(C)C3)c1` (stereo not given)?
JMJD2A Tudor inh: 32µM*; BAZ2B inh: inconclusive; G9a inh: 11µM*; GLS inh: -13%; HP1b chromo inh: inconclusive

How did Cc1ccc(S(=O)(=O)Nc2c(C(=O)O)[nH]c3ccccc23)cc1C do in these assays?
JMJD2A Tudor inh: -26%; BAZ2B inh: inconclusive; G9a inh: 16µM*; GLS inh: -8%; HP1b chromo inh: 48%

How did O=c1c2c3c(sc2n(CCN2CCCC2)c(=O)n1Cc1ccco1)CCCCC3 do in these assays?
JMJD2A Tudor inh: 79µM*; BAZ2B inh: -35%; G9a inh: 3%; GLS inh: 15%; HP1b chromo inh: inconclusive

How did CC(=O)Nc1ccc(/C=N/NC(=O)CC2CCCCC2)cc1 do in these assays?
GLS inh: -5%
